MARV entry inh: qHTS for inhibitors of binding or entry into cells for Marburg Virus; Potency, µM (highest dose often 37.8 µM), for inactives: at the highest dose activity change, negative = inhibition, hits mostly inhibitors; hit rate 1.8% among 300,000; Marburg virus pseudotyped entry inhibition, cell reporter; calls by dose curve; tested in HEK293 cells; note: potency is the fitted concentration of half-maximal effect
VACV Venus inh: qHTS for Stage-Specific Inhibitors of Vaccinia Orthopoxvirus: Venus Reporter Primary qHTS; Vaccinia virus Venus reporter expression, fluorescence; Potency, µM (series often up to 36.5 µM), for inactives: top-dose activity change, negative = inhibition, actives largely listed as inhibitors; hit rate 0.46% among 330,000; AID 720580, 2013; calls by dose curve; tested in A549 cells; note: potency is the fitted concentration of half-maximal effect; nearly all actives have a fitted effect of over 30% in size
VACV mCherry inh: qHTS for Stage-Specific Inhibitors of Vaccinia Orthopoxvirus: mCherry Reporter Primary qHTS. Vaccinia virus mCherry reporter infection, fluorescence. Potency, µM (highest dose often 36.5 µM), without a hit: at the top dose activity change, negative = inhibition, usual class: inhibitors. hit rate 0.63% among 310,000. AID 720579, 2013; calls by dose curve; tested in A549 cells; note: potency is the fitted concentration of half-maximal effect; nearly all actives have a fitted effect of over 35% in size
Lassa entry inh: qHTS for Inhibitors of binding or entry into cells for Lassa Virus; Potency, µM (series often up to 37.9 µM), inactives show at the top dose activity change, negative = inhibition, hits mostly inhibitors; Lassa virus pseudotype entry inhibition, cell reporter; hit rate 1.2% among 300,000; calls by dose curve; tested in HEK293 cells; note: potency is the fitted concentration of half-maximal effect; nearly all actives have a fitted effect of over 50% in size
HCMV antiviral: qHTS Assay for inhibitors of the human cytomegalovirus (HCMV); HFF cells, HCMV-luciferase reporter, 72 h; stronger effect = lower value; activity change, negative = inhibition, % at 57.5 µM; hit rate 4.5% among 410,000; in the data active = activity change below about -60%; inconclusive = no clear call, values can overlap the other calls; inactive = above about -39%
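Human foreskin fibroblasts infected with luciferase-reporter HCMV at MOI 1 PFU/cell, compounds at two doses. Luciferase measured 72 h post infection; normalized to buffer-only basal and Salinomycin (10uM) controls.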
FMDV inh: High Throughput Screening for Foot and Mouth Disease Virus Antivirals. FMDV antiviral cell-based qHTS. AID 1159524, 2015. hit rate 1.2% among 410,000. Potency, µM (titrated, usually from 57.9 µM), without a hit: top-dose activity change, negative = inhibition, most hits filed as inhibitors; calls by dose curve; tested in HEK293T cells; note: read-out not given here; potency is the fitted concentration of half-maximal effect; nearly all actives have a fitted effect of over 45% in size
Numbers without * were called inactive; i = inactive; ? = inconclusive; . = no result shown; [ ] = remark or other dose. This is a sample that favours compounds with a hit; in the whole collection about 6.5% have one here. % is set by controls: 0 for no effect and ±100 for the full control effect.

SMILES | MARV entry inh | VACV Venus inh | VACV mCherry inh | Lassa entry inh | HCMV antiviral | FMDV inh
Cc1cc2nc(C)n(CCCNC(=O)Nc3cccc4ccccc34)c2cc1C | -13% | . | . | ? | -80* | -23%
CC(=O)N(Cc1ccc(F)cc1)c1cccc(C)c1C | -22%[46.1 µM] | -15% | -17% | -12% | ? | -14%
COc1ccc(NC(=O)Cn2c(=O)n(-c3ccc(OC)cc3)c(=O)c3sc4ccccc4c32)cc1 | 2%[46.1 µM] | -11% | -8% | ? | 9 | 0%
CCc1cccc(CC)c1N1C(=O)COCC1=O | . | -5% | -6% | . | -62* | 0%
COC(C(=O)C(O)C(C)O)C1Cc2cc3cc(OC4CC(OC5CC(O)C(O)C(C)O5)C(O)C(C)O4)c(C)c(O)c3c(O)c2C(=O)C1OC1CC(OC2CC(OC3CC(C)(O)C(O)C(C)O3)C(O)C(C)O2)C(O)C(C)O1 (stereo not drawn) | . | 0.28µM* | 0.28µM* | . | . | .
Cc1ccc(-c2cc3c(N=O)c4ccccc4c-3n[nH]2)cc1 | 13%[46.1 µM] | 9% | -7% | 20% | -94* | -12%
Cc1cc2nccc(-c3ccc(OCCCF)cc3)n2n1 | . | . | . | . | -61* | -16%
COC(=O)C1=C(C)N(Cc2ccc(C(F)(F)F)cc2)C(=NCc2ccccc2)NC1c1ccccc1 (stereo not drawn) | . | . | . | . | -92* | .
CCCC(=O)Nc1nc(-c2ccc(Cl)s2)cs1 | . | . | . | . | 105 | 9%
Fc1ccc(COc2ccc(Br)cc2CNCC2CCCO2)cc1 (stereo not drawn) | 4µM* | ? | ? | ? | ? | -22%
CC(C)NC[C@H](O)COc1cccc2ccccc12 | 15µM* | -16% | -8% | 1% | 34 | -21%
NC(=O)c1ccc(-n2nnnc2SCC(=O)c2ccc(O)c(O)c2)cc1 | 10%[46.1 µM] | -10% | i | 14% | -100* | -15%
COc1ccccc1CNC(=O)C(Cc1c[nH]c2ccccc12)NC(=O)OCc1ccccc1 (stereo not drawn) | ? | -26% | -28% | 4.5µM* | -8 | -25%
CCn1c(=O)c2sccc2n2c(CCCC(=O)N3CCN(c4ccc(F)cc4)CC3)nnc12 | . | -6% | -4% | -20%[46.1 µM] | ? | -10%
OCCCn1c(CCNc2nc(-c3ccc(Cl)cc3)cs2)nc2cc(C(F)(F)F)ccc21 | . | -21% | ? | . | -63* | -15%
O=C(NNC(=O)c1cc(-c2ccncc2)nc2ccccc12)Nc1ccc(F)cc1 | -11% | -4% | 0% | 5% | 14 | 23%
CC(=O)c1c(C)nc2ccccc2c1N | 6% | -14% | . | ? | -23 | -17%
C[C@@H]1CC(=O)N(C)[C@H](c2ccccc2)[C@H]1S(=O)(=O)c1ccccc1 | . | . | . | . | -8 | .
Cc1cccc(C(=O)Nc2nnc(-c3ccncc3)o2)c1 | ? | -5% | -5% | 0%[46.1 µM] | 19 | 13%
Cc1cccc(C(=O)Nc2cccc(C(=O)OCc3cc(=O)n4nc(C5CC5)sc4n3)c2)c1 | . | -25% | -27% | ? | 53 | -15%
C=CCOc1ccc(CN(C)c2ccc(S(=O)(=O)N3CCN(C)CC3)cc2[N+](=O)[O-])cc1 | ? | -27% | ? | ? | -31 | ?
CN(C)CC/C=C1\c2ccccc2Sc2cc(F)c(Cl)cc21 | 14µM* | ? | -9% | ? | -65* | ?
Cc1nc(N=C(N)N)nc2ccccc12 | ? | -17% | -17% | ? | -81* | ?
O=C(Nc1ccc(Oc2ccc(NC(=O)Nc3ccc([N+](=O)[O-])cc3)cc2)cc1)Nc1ccc([N+](=O)[O-])cc1 | -6%[46.1 µM] | -10% | ? | -24% | -95* | ?
COC(=O)C[C@@H]1CC[C@@H](NC(C)=O)[C@@H](CO)O1 | . | -17% | 4% | . | 58 | -8%
CCC(=O)N/C(N)=N/c1nc(C)c2cc(C)c(C)cc2n1 | 0%[46.1 µM] | ? | ? | -8% | -8 | -15%
CCCC(=O)NC1CC(=O)N(c2ccc3c(c2)OCCO3)C1 (stereo not drawn) | . | -10% | -18% | 4%[46.1 µM] | -4 | 0%

Bioassay records deposited in PubChem BioAssay by National Center for Advancing Translational Sciences (NCATS).
